# Columns and labels:
# [1] = target: T1, ETS1 (UniProt P14921); assay: ETS1 binding intensity (PBM fluorescence), ETS1 alone (arbitrary fluorescence units); higher = stronger binding; details: ETS1 concentration 1 nM; RUNX1 concentration 0 nM
# T1 sequence: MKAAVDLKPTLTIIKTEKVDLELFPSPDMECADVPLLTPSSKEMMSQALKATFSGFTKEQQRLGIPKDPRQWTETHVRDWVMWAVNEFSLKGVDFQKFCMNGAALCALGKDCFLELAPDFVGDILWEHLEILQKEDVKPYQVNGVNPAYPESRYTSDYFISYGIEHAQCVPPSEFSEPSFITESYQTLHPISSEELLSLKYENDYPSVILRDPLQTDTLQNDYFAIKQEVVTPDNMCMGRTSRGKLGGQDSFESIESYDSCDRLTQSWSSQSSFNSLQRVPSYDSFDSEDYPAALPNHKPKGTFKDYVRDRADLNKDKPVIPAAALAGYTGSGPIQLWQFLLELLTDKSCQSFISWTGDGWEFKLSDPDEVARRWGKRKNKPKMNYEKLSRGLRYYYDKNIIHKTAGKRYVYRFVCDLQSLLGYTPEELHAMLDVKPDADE
# [2] = target: RUNX1 (UniProt Q01196); assay: RUNX1 binding intensity (PBM fluorescence), RUNX1 alone (arbitrary fluorescence units); higher = stronger binding; details: RUNX1 concentration 2 nM; ETS1 concentration 0 nM
# Sequence of RUNX1 (Q01196 whole entry): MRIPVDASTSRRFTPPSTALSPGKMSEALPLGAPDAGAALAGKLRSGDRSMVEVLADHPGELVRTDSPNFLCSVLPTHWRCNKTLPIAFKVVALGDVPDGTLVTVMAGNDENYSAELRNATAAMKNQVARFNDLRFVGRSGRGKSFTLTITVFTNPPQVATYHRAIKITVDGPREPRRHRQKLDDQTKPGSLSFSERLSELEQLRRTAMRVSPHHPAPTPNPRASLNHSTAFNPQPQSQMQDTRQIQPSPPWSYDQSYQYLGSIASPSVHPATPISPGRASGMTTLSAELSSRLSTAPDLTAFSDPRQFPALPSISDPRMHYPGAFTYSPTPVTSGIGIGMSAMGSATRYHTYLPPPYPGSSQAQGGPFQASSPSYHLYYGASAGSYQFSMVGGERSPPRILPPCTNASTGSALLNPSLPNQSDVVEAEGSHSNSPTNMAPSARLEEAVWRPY
# Description: (§1)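 Cooperative gcPBM on 36-bp genomic probes with neighbouring ETS1 and RUNX1 sites. Recombinant human RUNX1 (2 nM) was incubated alone or with ETS1 (25 nM) and detected with anti-RUNX1 antibody plus Alexa488 secondary. Values are medians over 4 replicate spots; the RUNX1+ETS1 data were normalised to the RUNX1-only data. The probes sit in constant array flanks that are not printed.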
# [3] = target: T1, ETS1; assay: ETS1 binding intensity (PBM fluorescence) in presence of RUNX1, normalised to ETS1-only experiment (arbitrary fluorescence units); higher = stronger binding; details: ETS1 concentration 1 nM; RUNX1 concentration 25 nM
# [4] = target: RUNX1 (UniProt Q01196); assay: RUNX1 binding intensity (PBM fluorescence) in presence of ETS1, normalised to RUNX1-only experiment (arbitrary fluorescence units); higher = stronger binding; details: RUNX1 concentration 2 nM; ETS1 concentration 25 nM
# Description: as §1
# 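Throughout, for RUNX1 binding intensity (PBM fluorescence) in presence of ETS1, normalised to RUNX1-only experiment: Full-length recombinant human ETS1 or RUNX1 bound to double-stranded 36-bp genomic probes on microarrays, detected by protein-specific primary antibody and Alexa488 secondary, spot fluorescence as median of four replicate spots.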
# 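Throughout, for RUNX1 binding intensity (PBM fluorescence), RUNX1 alone: Full-length recombinant human RUNX1 bound to double-stranded 36-bp genomic probes on a high-density microarray, scored as Alexa488 fluorescence per spot via anti-RUNX1 antibody, median of four replicate spots.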
Sequence,ETS1 binding intensity [1],RUNX1 binding intensity [2],ETS1 binding intensity [3],RUNX1 binding intensity [4]
GATCTTCCTGCAACCCCCCGAGACAACCACCGAACA,854,1090,887,1400
TTAAACACGGAAGTGCATCGGTTGTTGTGGTTATTC,1260,845,4360,1150
GGGTGCTTCCTATAAACAATGACTCATTACCGCACT,425,920,474,976
GAAGCTACTCTGGTTTCCTGTGGTTTTCTGAGCACT,597,1260,1320,2900
TGTCGGGCGGATGTGTACCGGCGGTAATATAGTAAG,2300,753,2270,1220
TTTGATTTCCTGTCTCCATGTTGTGGTCAAGATTGC,1080,1370,2990,4420
GTTGTCTTGCCCAAAGGAAGTGGTTACTAGACCAGA,1770,793,4870,1490
CTTAGCGGAAGAGGCGTGACCCAGGCGTACCGCAGG,497,804,1320,870
CACCAGGACGCAACAGGAAACCACAAAGGCCTGAGA,2390,2660,6500,5270
CTGGTAGAAAAGGAAGCAGGTTGTGGTGAGCATTTA,837,767,1720,932
GCCTCCTCCCATTTCCTCCATGTGGTCAATCCAGTT,459,2070,731,3860
CTTAAATGGGAAATGTAGGTGTGGTTAAGTCACAAA,558,859,556,915
GCAACAGCGATCCCCGGAAACCACAAGGCGAGATGT,1660,1680,5080,2790
CGACTTCCGTCCCTGGGTGGGATCGAACCACCAACC,532,1100,540,2780
GTCCTCTTCCTGTCCCCCAGGTGGGCATGTGGTTTG,519,988,751,1790
TAACTACTTCCTTTTACTATCTACCACAATTTAATT,516,1620,510,2810
CTCACAGAAGAGGCAGGAAGTGGTTTGAGTTATCAT,9460,820,13700,1590
GCTGCAAGGCGGAAGCAGCGCGGTCGGACGGGCATG,1650,721,2400,997
CTCCTTCCTGTGTGTTACTCTTAAAAACCACAGAGG,519,1230,1780,3040
AACATCCGGTTCCCGGTTCTGCCCCCTACCGCAGCT,3190,917,5870,3920
CTGACACTTCCGGGAGCCTTGTAGCCACAGGAATCA,2490,743,2590,1800

Sequence,ETS1 binding intensity [1],RUNX1 binding intensity [2],ETS1 binding intensity [3],RUNX1 binding intensity [4]
GGGAGGTGTCCAGGAAGTGGTTGGAGAGTCTGGTCT,2240,756,3340,1020
TCGTGTTCTCTTCCGTTCTGTGGTAGCTTTTTGGTA,655,1470,557,1870
CTTCTACTTCCTGCCCCGCCCCCAGCTGTGGTCACA,1420,1490,3150,3430
GACAGTCATGTTTCAGGATGTGGTTTTAGCCAAAGG,1550,816,13200,1710
GGGCTCGGGGAGGAAGCGGTGGTTTCTCTTTGAAGC,696,729,907,970
CCCGCCACTTCCCTGCCTCTGCGGGAGCCCCCCAGC,573,938,545,1430
TGAGTCACAGAGACAGGATGTGGTGCAGGGGGTATT,7580,718,13500,1030
CTGAGTGAGACAGGATGTGGGCAGACCTCTAACACA,5110,733,11000,3230
GCTTACACTTCCTCCCTGAACCCCTGCGGTTTCACA,511,4160,1960,10200
TGGAGTGAAGCGGCTTCCTTGCGGTTGTGTGCGTGT,403,1900,799,2630
CAAGGGAACATCCTTAAACAGCTTGTGGTATTGCTG,735,878,1060,1060
CTCCGCCTTTCACTTCCTAGTAACCGCCCTCCCTTG,522,2190,647,2400
GAGAAACAAACAGGATGTGGTCTCTGCCCTGGAGGA,7010,737,12000,2420
CCGCTTCCGGGACGCGAATCGCTCTGCGGCTGCGTC,556,832,722,2080
GCAGAGAGGAGGGGATGTGGTTTCACAGCTTGCTCC,422,835,1720,937
GAGCGGAAACCCGAGAGTCAGTTCAACCACAGCCAC,592,889,980,1010
CAGCAGAGGCGCGGATGTGGTTAAACGAGTGCCGTC,775,876,6770,3670
TGTGTAACTTCCTGGCTTTGGTGGTTTCCCCCTCCT,1150,757,1390,2180
TTTACAGGAAATTACAGGGGTTAAACCAAACCACAA,986,941,1140,1820
GGACAAAACATCATAGGAAGTGGGTTTTGGGGTGAG,1500,761,2950,914
CCTGCCGAGGAAGTCCCACGTCACTGCGGTTAGAGT,356,1670,2090,3000

# Source: the supplement of paper PMC10681739
